For orientation: Inhibition means how much of the control response was suppressed.

Consider 13 molecules from ChEMBL document CHEMBL1157539, “Thousands of chemical starting points for antimalarial lead identification” (Nature, 2010).

This experiment relates to HepG2. Put plainly: GSK_TCMDC: Percent inhibition of human HepG2 cell line. Test compounds present at 10uM. It is filed as functional.
The molecule `N=C(NCc1ccccc1)Nc1nc(-c2ccc(OCCCn3ccnc3)cc2)cs1` gave an Inhibition of 10%. The figure for `Cl.N=C(N)Nc1ccc(OCCCCCOc2ccc(NC(=N)N)cc2Br)c(Br)c1` is 27%. In the case of `CC(CO)(CO)NCc1cc2c3ccccc3c(CNC(C)(CO)CO)cc2c2ccccc12.CS(=O)(=O)O`, the Inhibition was determined as 40%. `CCN(CC)CCOc1ccc(C(O)(C#CC(O)(c2ccc(Br)cc2)c2ccc(OCCN(CC)CC)cc2)c2ccc(Br)cc2)cc1` (stereo not drawn) yielded an Inhibition of 99%. Regarding `CC(=O)Nc1nc(C(=O)Nc2ccc(-c3cccc(-c4nc5cccc(C)c5[nH]4)c3)cc2)cs1`, the Inhibition was 100%. The figure for `O=C(O)C(F)(F)F.O=S(=O)(NC1CCCCN(Cc2ccccc2O)C1)c1ccc(C(F)(F)F)cc1` (stereo not drawn) is 1%; for `CCCCCCCCCc1c(C)[nH]c2ccccc2c1=O` it is 0%; for `COc1ccc(C[C@H](N)C(=O)N[C@H]2[C@@H](O)[C@H](n3cnc4c(N(C)C)ncnc43)O[C@@H]2CO)cc1.Cl` it is 98%. Under `CN1CCc2ccc(NC(=O)Nc3cccc([N+](=O)[O-])c3)cc2C1` stands 0%; under `CO/C(=C\C=C\c1cc2cc(Cl)c(Cl)cc2[nH]1)C(=O)NCCCN(C)CCN(C)c1ccccc1`, 38%. `COc1ccc(-c2ccccc2OCCCNc2nc(NCCc3ccc(O)cc3)nc(N3CCNCC3)n2)cc1.O=C(O)C(F)(F)F` gave an Inhibition of 36%. Under `O=C(NC1CC1)c1cnc(N2CCN(Cc3c(F)cccc3Cl)CC2)c(Cl)c1.O=C(O)C(F)(F)F` stands 0%; under `COc1cc(C(=O)NCCCN2CCN(c3cccc(Cl)c3)CC2)ccc1-c1nc2cc(Cl)c(F)cc2[nH]1`, 15%.
